Data published in article PMC12820563, “FoxP3 forms a head-to-head dimer in vivo and stabilizes its multimerization on adjacent microsatellites”.
Whole data set: some 16,000 sequences, median “rpm ratio (pull-down/input)” near 0.5, cut for the highest 2% near 5.5. The entries come from a sample that favours the highest values as a whole.

Each sequence was assayed against T1, MBP-FoxP3dN (Mus musculus, UniProt Q99JB6 188-423) (assay: PD-seq (MBP pull-down with sequencing); 20 mM Tris-HCl pH 7.5, 100 mM NaCl, 1.5 mM MgCl2, 0.4 uM protein, 0.1 uM dsDNA library, 30 min, room temperature, amylose pull-down; high values mean tight binding). Details: protein: recombinant; tags: His6-MBP; chain copies: 2; dsDNA, one strand shown.
T1 sequence: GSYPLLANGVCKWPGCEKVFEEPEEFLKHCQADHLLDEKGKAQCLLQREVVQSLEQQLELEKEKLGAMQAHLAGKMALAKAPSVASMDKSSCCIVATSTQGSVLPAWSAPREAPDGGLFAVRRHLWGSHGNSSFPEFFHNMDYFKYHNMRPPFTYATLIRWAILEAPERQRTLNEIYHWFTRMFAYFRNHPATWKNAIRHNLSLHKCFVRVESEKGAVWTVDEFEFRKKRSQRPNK
How it was run: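 E. coli-expressed mouse FoxP3 or FoxP1 fragment, N-terminus removed and tagged with His6-MBP, was used at 0.4 µM against 0.1 µM of a Klenow-filled degenerate double-stranded DNA library. After 30 min at room temperature in Tris pH 7.5 buffer with NaCl and MgCl2, complexes were pulled down on amylose resin and washed three times. Binding is pull-down over input reads-per-million enrichment from pooled replicates of the proteinase K-released, PCR-barcoded, Illumina-sequenced DNA.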
For “GATGATTGTTCTCCCAGCTGATGAATTTGTAGCATCGAGTAAACAAATTTTCCTAATCTTTCTGTTCAAGCGCCATCTAC”, the binding signal was 4.88 RPM ratio (pull-down/input).
In the case of “GATGATTGTTCTCCCAGCTGATGAATTGCATCATTCGAGTAAACAAATTTTCCTAATCTTTCTGTTCAAGCGCCATCTAC”, the binding signal is reported as 5.15 RPM ratio (pull-down/input).
In the case of “GATGATTGTTCTCCCAGCTGATGAATTACGAGGTTCGAGTAAACAAATTTTCCTAATCTTTCTGTTCAAGCGCCATCTAC”, the binding signal is reported as 0.392 RPM ratio (pull-down/input).
In the case of “GATGATTGTTCTCCCAGCTGATGAATTAGTAGTTTCGAGTAAACAAATTTTCCTAATCTTTCTGTTCAAGCGCCATCTAC”, the binding signal is reported as 1.93 RPM ratio (pull-down/input).
“GATGATTGTTCTCCCAGCTGATGAATTGTGCATTTCGAGTAAACAAATTTTCCTAATCTTTCTGTTCAAGCGCCATCTAC” was tested, and the binding signal was 7.44 RPM ratio (pull-down/input).
With “GATGATTGTTCTCCCAGCTGATGAATTTTGTTGATCGAGTAAACAAATTTTCCTAATCTTTCTGTTCAAGCGCCATCTAC” the binding signal was 7.34 RPM ratio (pull-down/input).
With “GATGATTGTTCTCCCAGCTGATGAATTGTTATTTTCGAGTAAACAAATTTTCCTAATCTTTCTGTTCAAGCGCCATCTAC” the binding signal was 4.89 RPM ratio (pull-down/input).
In the case of “GATGATTGTTCTCCCAGCTGATGAATTGTATGTTTCGAGTAAACAAATTTTCCTAATCTTTCTGTTCAAGCGCCATCTAC”, the binding signal is reported as 3.89 RPM ratio (pull-down/input).
In the case of “GATGATTGTTCTCCCAGCTGATGAATTCTCCATGTCGAGTAAACAAATTTTCCTAATCTTTCTGTTCAAGCGCCATCTAC”, the binding signal is reported as 0.249 RPM ratio (pull-down/input).
For “GATGATTGTTCTCCCAGCTGATGAATTGGTGCATTCGAGTAAACAAATTTTCCTAATCTTTCTGTTCAAGCGCCATCTAC”, the binding signal was 6.97 RPM ratio (pull-down/input).
With “GATGATTGTTCTCCCAGCTGATGAATTAGGCAGCTCGAGTAAACAAATTTTCCTAATCTTTCTGTTCAAGCGCCATCTAC” the binding signal was 1.13 RPM ratio (pull-down/input).
With “GATGATTGTTCTCCCAGCTGATGAATTAGTTTTTTCGAGTAAACAAATTTTCCTAATCTTTCTGTTCAAGCGCCATCTAC” the binding signal was 3.9 RPM ratio (pull-down/input).
With “GATGATTGTTCTCCCAGCTGATGAATTTATTGAATCGAGTAAACAAATTTTCCTAATCTTTCTGTTCAAGCGCCATCTAC” the binding signal was 0.822 RPM ratio (pull-down/input).
With “GATGATTGTTCTCCCAGCTGATGAATTCTGCAGCTCGAGTAAACAAATTTTCCTAATCTTTCTGTTCAAGCGCCATCTAC” the binding signal was 2.66 RPM ratio (pull-down/input).
“GATGATTGTTCTCCCAGCTGATGAATTGATTGTGTCGAGTAAACAAATTTTCCTAATCTTTCTGTTCAAGCGCCATCTAC” was tested, and the binding signal was 3.72 RPM ratio (pull-down/input).
In the case of “GATGATTGTTCTCCCAGCTGATGAATTGGAACCGTCGAGTAAACAAATTTTCCTAATCTTTCTGTTCAAGCGCCATCTAC”, the binding signal is reported as 0.224 RPM ratio (pull-down/input).
For “GATGATTGTTCTCCCAGCTGATGAATTATACCCATCGAGTAAACAAATTTTCCTAATCTTTCTGTTCAAGCGCCATCTAC”, the binding signal was 0.433 RPM ratio (pull-down/input).
With “GATGATTGTTCTCCCAGCTGATGAATTGCCTGCGTCGAGTAAACAAATTTTCCTAATCTTTCTGTTCAAGCGCCATCTAC” the binding signal was 0.937 RPM ratio (pull-down/input).
In the case of “GATGATTGTTCTCCCAGCTGATGAATTCTTTTACTCGAGTAAACAAATTTTCCTAATCTTTCTGTTCAAGCGCCATCTAC”, the binding signal is reported as 0.312 RPM ratio (pull-down/input).
For “GATGATTGTTCTCCCAGCTGATGAATTTTATTTCTCGAGTAAACAAATTTTCCTAATCTTTCTGTTCAAGCGCCATCTAC”, the binding signal was 1.53 RPM ratio (pull-down/input).
In the case of “GATGATTGTTCTCCCAGCTGATGAATTTATACCTTCGAGTAAACAAATTTTCCTAATCTTTCTGTTCAAGCGCCATCTAC”, the binding signal is reported as 0.85 RPM ratio (pull-down/input).
In the case of “GATGATTGTTCTCCCAGCTGATGAATTAACATAATCGAGTAAACAAATTTTCCTAATCTTTCTGTTCAAGCGCCATCTAC”, the binding signal is reported as 0.409 RPM ratio (pull-down/input).
For “GATGATTGTTCTCCCAGCTGATGAATTGCGGTATTCGAGTAAACAAATTTTCCTAATCTTTCTGTTCAAGCGCCATCTAC”, the binding signal was 1.67 RPM ratio (pull-down/input).
With “GATGATTGTTCTCCCAGCTGATGAATTTGTTAGTTCGAGTAAACAAATTTTCCTAATCTTTCTGTTCAAGCGCCATCTAC” the binding signal was 7.44 RPM ratio (pull-down/input).
For “GATGATTGTTCTCCCAGCTGATGAATTACCCCATTCGAGTAAACAAATTTTCCTAATCTTTCTGTTCAAGCGCCATCTAC”, the binding signal was 0.3 RPM ratio (pull-down/input).
For “GATGATTGTTCTCCCAGCTGATGAATTGTGATTGTCGAGTAAACAAATTTTCCTAATCTTTCTGTTCAAGCGCCATCTAC”, the binding signal was 4.91 RPM ratio (pull-down/input).
In the case of “GATGATTGTTCTCCCAGCTGATGAATTTTGCCACTCGAGTAAACAAATTTTCCTAATCTTTCTGTTCAAGCGCCATCTAC”, the binding signal is reported as 5.96 RPM ratio (pull-down/input).
For “GATGATTGTTCTCCCAGCTGATGAATTGCAAGCGTCGAGTAAACAAATTTTCCTAATCTTTCTGTTCAAGCGCCATCTAC”, the binding signal was 0.974 RPM ratio (pull-down/input).
For “GATGATTGTTCTCCCAGCTGATGAATTTTGTTTGTCGAGTAAACAAATTTTCCTAATCTTTCTGTTCAAGCGCCATCTAC”, the binding signal was 7.3 RPM ratio (pull-down/input).
“GATGATTGTTCTCCCAGCTGATGAATTTCCGTGGTCGAGTAAACAAATTTTCCTAATCTTTCTGTTCAAGCGCCATCTAC” was tested, and the binding signal was 0.282 RPM ratio (pull-down/input).
“GATGATTGTTCTCCCAGCTGATGAATTTCGCCTTTCGAGTAAACAAATTTTCCTAATCTTTCTGTTCAAGCGCCATCTAC” was tested, and the binding signal was 5.39 RPM ratio (pull-down/input).
In the case of “GATGATTGTTCTCCCAGCTGATGAATTCTTTGCGTCGAGTAAACAAATTTTCCTAATCTTTCTGTTCAAGCGCCATCTAC”, the binding signal is reported as 0.489 RPM ratio (pull-down/input).
“GATGATTGTTCTCCCAGCTGATGAATTGCTTAAATCGAGTAAACAAATTTTCCTAATCTTTCTGTTCAAGCGCCATCTAC” was tested, and the binding signal was 0.457 RPM ratio (pull-down/input).
“GATGATTGTTCTCCCAGCTGATGAATTTACAGGCTCGAGTAAACAAATTTTCCTAATCTTTCTGTTCAAGCGCCATCTAC” was tested, and the binding signal was 0.441 RPM ratio (pull-down/input).
For “GATGATTGTTCTCCCAGCTGATGAATTTCTGTGGTCGAGTAAACAAATTTTCCTAATCTTTCTGTTCAAGCGCCATCTAC”, the binding signal was 0.335 RPM ratio (pull-down/input).
With “GATGATTGTTCTCCCAGCTGATGAATTAGTCCGTTCGAGTAAACAAATTTTCCTAATCTTTCTGTTCAAGCGCCATCTAC” the binding signal was 0.434 RPM ratio (pull-down/input).
For “GATGATTGTTCTCCCAGCTGATGAATTCTTCGCATCGAGTAAACAAATTTTCCTAATCTTTCTGTTCAAGCGCCATCTAC”, the binding signal was 0.708 RPM ratio (pull-down/input).
In the case of “GATGATTGTTCTCCCAGCTGATGAATTAGGCATCTCGAGTAAACAAATTTTCCTAATCTTTCTGTTCAAGCGCCATCTAC”, the binding signal is reported as 6.82 RPM ratio (pull-down/input).
In the case of “GATGATTGTTCTCCCAGCTGATGAATTTTCCCACTCGAGTAAACAAATTTTCCTAATCTTTCTGTTCAAGCGCCATCTAC”, the binding signal is reported as 0.213 RPM ratio (pull-down/input).
In the case of “GATGATTGTTCTCCCAGCTGATGAATTATTCAACTCGAGTAAACAAATTTTCCTAATCTTTCTGTTCAAGCGCCATCTAC”, the binding signal is reported as 0.381 RPM ratio (pull-down/input).
